High-throughput results from PubChem.
Shown are actives, neighbours in structure and some others; about 10% of the full set was active somewhere.
HP1b chromo inh: HP1-beta chromodomain-methylated histone interaction inhibition. P83916. actives 0.56% (n = 390,000). AlphaScreen HP1-beta / biotin-H3K9me3 peptide binding. Potency, µM (highest dose often 114 µM), for the others: at the top dose activity change, negative = inhibition, actives largely listed as inhibitors. AID 540317; also: potency is read from the fitted curve at half-maximal effect; nearly all actives have a fitted effect of over 70% in size
Target sequence (P83916 whole entry, looked up): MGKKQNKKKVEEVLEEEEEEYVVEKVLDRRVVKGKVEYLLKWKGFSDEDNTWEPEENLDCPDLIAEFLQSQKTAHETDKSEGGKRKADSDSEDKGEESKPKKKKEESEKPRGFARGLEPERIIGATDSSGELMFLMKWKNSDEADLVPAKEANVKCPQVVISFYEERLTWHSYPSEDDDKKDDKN
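HP1-beta protein (50 nM final) preincubated 30 min at room temperature with biotinylated H3(1-18)K9me3 peptide (50 nM) in PBS pH 7.4, 0.01% Tween-20, then compound added for 30 min. AlphaScreen streptavidin donor/nickel chelate acceptor beads (10 ug/mL final), 30 min dark, luminescence read.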
BAZ2B inh: BAZ2B (human) inhibition; AlphaScreen BAZ2B-H3K14Ac peptide displacement; Q9UIF8; actives 4.4% (n = 360,000); Potency, µM (titrated, usually from 114 µM), without a hit: at the top dose activity change, negative = inhibition, most hits filed as inhibitors; AID 504333; also: potency is read from the fitted curve at half-maximal effect; % is scaled to controls: 0 for no effect and ±100 for the full control effect; nearly all actives have a fitted effect of over 60% in size
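BAZ2B 50 nM plus b-H3(5-23)K14Ac 50 nM, PBS pH 7.4/0.01% Tween-20, 30 min RT; compound added (max 110 uM), 30 min RT; streptavidin donor/Ni-chelate acceptor beads 10 ug/mL final, 20 min dark; AlphaScreen read.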
JMJD2A Tudor: inhibitors of human JMJD2A Tudor domain; AlphaScreen JMJD2A-Tudor / H3K4me3 peptide binding; actives 4.4% (n = 390,000); O75164; Potency, µM (top dose mostly 114 µM), for inactives: top-dose activity change, negative = inhibition, most hits filed as inhibitors; also: potency is read from the fitted curve at half-maximal effect; % is scaled to controls: 0 for no effect and ±100 for the full control effect; nearly all actives have a fitted effect of over 50% in size
G9a block: blocks human histone lysine methyltransferase G9a; Q96KQ7; G9a H3K9 monomethylation, AlphaScreen, 2 h; Potency, µM (doses to about 102 µM), for the others: top-dose activity, negative = inhibition, hits mostly inhibitors; actives 8.8% (n = 350,000); also: potency is read from the fitted curve at half-maximal effect; % is scaled to controls: 0 for no effect and ±100 for the full control effect; nearly all actives have a fitted effect of over 75% in size
Target sequence (Q96KQ7 913-1193 limits assumed): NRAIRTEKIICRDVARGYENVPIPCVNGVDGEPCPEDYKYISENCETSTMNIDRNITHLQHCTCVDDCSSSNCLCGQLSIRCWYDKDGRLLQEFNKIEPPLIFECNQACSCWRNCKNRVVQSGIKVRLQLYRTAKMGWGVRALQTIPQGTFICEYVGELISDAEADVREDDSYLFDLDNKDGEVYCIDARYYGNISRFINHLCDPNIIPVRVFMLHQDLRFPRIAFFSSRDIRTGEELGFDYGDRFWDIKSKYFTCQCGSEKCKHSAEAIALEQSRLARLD
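Using a bead-based AlphaScreen, monomethylated H3K9 product from 2 h room-temperature reactions (G9a 20 nM, peptide 500 nM, SAM 20 uM) was detected with 0.5 ug/mL rabbit anti-H3K9me1 antibody.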
Six1-Eya2 blk: Six1/Eya2 interaction inhibition. actives 0.56% (n = 360,000). activity change, % (no concentration beside the values). AlphaScreen GST-Six1/His-Eya2 binding, biochemical; active compounds read low. Q15475+O00167; in the data active = activity change below about -65%; inconclusive = mostly about -30% to -63%; also: % is scaled to controls: 0 for no effect and ±100 for the full control effect
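AlphaScreen with GST-Six1 and His-Eya2 (5X mix: 250 nM and 500 nM), glutathione donor and nickel acceptor beads; buffer 50 mM Tris pH 8.0, 300 mM NaCl, 1 mM TCEP; 1 h at 37 C in the dark.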
CtBP-E1A inh: inhibitors of CtBP/E1A interaction. AlphaScreen GST-E1A/His-CtBP binding, 1536-well; active compounds read low. activity change, % (concentration not given with the values). actives 0.49% (n = 340,000); in the data active = activity change below about -65%; inconclusive = mostly about -30% to -63%; also: % is scaled to controls: 0 for no effect and ±100 for the full control effect
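Protein mix (5X: 125 nM each GST-E1A, His-CtBP) was incubated with pinned compound 2 h at 37 deg C in dark, in 50 mM Tris pH 8.0 buffer with 300 mM NaCl. Glutathione donor and nickel acceptor beads followed; AlphaScreen signal read after 1 h.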
The depositor's hits bear a star; ? = inconclusive; / = no result shown; [ ] = dose if it differs, or a comment. Unless noted, calls follow the shape of the dose curve; as a rule, active = well fitted inhibition curve with a large enough effect; inconclusive = small, poorly fitted or top-dose-only effect; inactive = no such curve, though single readings can be large or run the other way.

SMILES	HP1b chromo inh	BAZ2B inh	JMJD2A Tudor	G9a block	Six1-Eya2 blk	CtBP-E1A inh
O=C(CSc1ccc(Cl)cc1)c1ccco1	?	/	79µM*	?	-24	0
O=C(/C=C/c1cccs1)NC(=S)NNC(=O)c1ccccc1O	6%	?	79µM*	10µM*	-76*	-94*
CCC(C(=O)Nc1cc(C(=O)Nc2cc(C)ccn2)ccc1Cl)c1ccccc1 (stereo not given)	12%	-7%	-10%	1%[59 µM]	1	-4
Cc1ccc(Nc2nc3ccc(C)cc3nc2-n2nc(C)cc2C)c(C)c1	165%	31%	93%	83%[59 µM]	/	/
CN1CCc2c(sc3c2C(=O)NC(c2cccc(OC(=O)c4cccs4)c2)N3)C1 (stereo not given)	16%	-37%	?	40µM*	-15	-15
COc1ccc(C(O)c2nc(-c3cnn(C)c3)cs2)cc1 (stereo not given)	/	/	/	/	3	4
CC1(C(=O)NS(=O)(=O)c2ccccc2Cl)CCN1C(=O)C1CCCCC1 (stereo not given)	/	/	/	/	14	-10
CC(C)CCSc1nc2[nH]ncc2c(=O)[nH]1	17%	-10%	13%	1%	0	3
COc1ccc(C(=O)N2CCN(S(=O)(=O)c3ccccc3)CC2)c(OC)c1	23%	-3%	-24%	-5%[59 µM]	5	5
CCOc1cc(NCc2ccccc2)c2ncn(C(C)C)c2c1	?	/	50µM*	/	?	?
COc1ccccc1NC(=O)CN1CCN(CC(=O)Nc2cc(NC(C)=O)ccc2OC)CC1	47%	6%	-5%	40µM*	4	6
COc1cccc(/C=C2\SC(=S)N(CCCC(=O)Nc3ccc(C(=O)O)cc3)C2=O)c1	-9%	?	?	/	-10	-9
S=c1[nH]nc(-c2ccco2)n1/N=C/C=C/c1ccccc1	-17%	-32%	20µM*	0.71µM*	-21	-26
Cc1cccc(-n2c(O)c(C=Nc3ccccc3O)c3ccccc3c2=O)n1	-12%	-25%	-19%	23%	-5	-13
COc1cc2c(cc1OC)C1(Nc3c-2c(-c2ccccc2)nn3-c2ccccc2)C(=O)Nc2ccccc21 (stereo not given)	-33%	?	?	79µM*	-19	-23
CC(/C=N/n1c(-c2cc(C)[nH]n2)n[nH]c1=S)=C\c1ccccc1	7%	-37%	?	?	-17	-3
CC1=C(C(=O)Nc2ccccc2)C(c2ccncc2)C(C#N)=C(SCC(=O)Nc2ccccc2)N1 (stereo not given)	41%	-4%	-24%	28µM*	-7	-7
CC(C)n1nnc2c(=O)oc3ccccc3c21	26%	-19%	-3%	18%[59 µM]	-4	2
CC(OC(=O)c1cc(O)c2ccccc2c1O)C(=O)Nc1ccc(C(N)=O)cc1 (stereo not given)	?	?	?	7.1µM*	?	?
Cc1ccc(C(=O)Nc2ncn[nH]2)cc1	49%	50µM*	?	?	-13	0
COc1cc(-c2n[nH]c(=S)n2/N=C/c2cccn2C)cc(OC)c1OC	?	?	1.3µM*	?	-6	-1
Cc1ccc(N2C(=O)CS/C2=C(\C(Cl)=C(Cl)Cl)[N+](=O)[O-])cc1	?	45µM*	40µM*	20µM*	-11	-11
Cn1cnnc1SCC(=O)Nc1cc(S(=O)(=O)N2CCCCCC2)ccc1Cl	31%	3%	-3%	3%[59 µM]	-12	-5
O=C(Nc1ccccc1C(=O)OCc1cc(=O)n2nc(C3CC3)sc2n1)c1cccc(F)c1	22%	-5%	5%	13%[59 µM]	/	/
CN1CCCN(C2C3CC4CC(C3)CC2C4)CC1 (stereo not given)	?	?	1µM*	10µM*	-1	-7
SMILES	HP1b chromo inh	BAZ2B inh	JMJD2A Tudor	G9a block	Six1-Eya2 blk	CtBP-E1A inh
Cc1sc2nc(CN3CCOCC3)[nH]c(=S)c2c1C	8%	-34%	-27%	40µM*	-8	-3
CS(=O)(=O)Nc1ccc(OCc2ccccc2)cc1	22%	-3%	-17%	2%	1	3
COC(=O)C1=C(C)NC=C([N+](=O)[O-])C1c1ccc(OC)cc1 (stereo not given)	23%	-7%	-22%	-40%[59 µM]	5	5
COc1cc2c(c(OC)c1)C(c1cccc(F)c1F)CC(=O)N2 (stereo not given)	26%	3%	7%	2%[59 µM]	/	/
N#Cc1nc2ccccc2n1OCc1ccccc1	/	/	/	/	36	-21
CC1(CCc2ccccc2)NC(=O)N(CC(=O)Nc2ccc(OC(F)F)cc2)C1=O (stereo not given)	14%	/	-14%	/	1	6
CC(=O)c1ccc(NC(=O)c2noc3c2CCCCC3)cc1	23%	16%	-14%	56µM*	1	4
CCOC(=O)c1sc(=S)n(C)c1C	68%	-10%	-5%[57.1 µM]	13%	2	9
CC(C)n1cc(CN2CCC(Oc3ccc(C(=O)N4CCCCC4)cc3)CC2)cn1	3%	-1%	-12%	29%	11	-6
COc1ccc(-c2cc(C)no2)cc1S(=O)(=O)Nc1cccc(C(F)(F)F)c1	25%	0%	-2%	-19%[59 µM]	/	/
COCC(C)NC(=O)CSc1nc2ccccc2n1CCc1ccccc1 (stereo not given)	28%	35%	-3%	71µM*	3	/
CNc1ccccc(-c2ccc3ccccc3n2)c1=O	47%	-2%	-16%	89µM*	5	5
COc1ccc(Cn2nnnc2C(c2ccccc2)N2CCN(c3ccccc3)CC2)cc1 (stereo not given)	7%	/	?	/	/	/
O=C(O)CNS(=O)(=O)c1c(Cl)cccc1Cl	19%	-1%	14µM*	5%	4	11
O=C1OC/C(=C(/O)c2ccc(Cl)cc2)C1=O	61%	-36%	-13%	40µM*	8	/
O=C(c1ccccc1)N1CCN(C2C3CC4CC(C3)CC2C4)CC1 (stereo not given)	22%	13%	-7%	3%	0	9
CC(C)c1ccc2occ(CC(=O)Nc3ccccc3Cl)c2c1	122%	45%	139%	49%[59 µM]	/	/
COc1ccc(N(Cc2cccs2)C(=O)COc2ccc([N+](=O)[O-])cc2)cc1	32%	-31%	-16%	-19%[59 µM]	/	/
Cc1ccc(Cn2cc(C(=O)c3ccc(F)cc3)c(=O)c3cc4c(cc32)OCO4)cc1	15%	?	-27%	-38%[59 µM]	/	/
O=C(Nc1nnc2n1CCS2)c1ccco1	20%[57 µM]	13µM*	1.6µM*	1.8µM*	?	?
O=C(Nc1nnc(-c2cccnc2)o1)c1cccc([N+](=O)[O-])c1	/	?	/	-3%	/	/
O=C(CN1C(=O)/C(=C\C=C\c2ccccc2)SC1=S)Nc1ccc(F)cc1	2%	-28%	-22%	-40%[59 µM]	-2	0
COc1ccc(CNCCCC(=O)Nc2c(Cl)ccc(C)c2Cl)cc1OC	79µM*	56µM*	0.79µM*	3.2µM*	-8	-6
